# Screens deposited in PubChem BioAssay by National Center for Advancing Translational Sciences (NCATS).
# Hits are enriched below; roughly 21% of the tested compounds scored in any of these assays.
# Shiga inhibitor: A qHTS for Small Molecule Inhibitors of Shiga Toxin | inhibition, % at 38.7 µM | AID 2315, 2010 | 9.2% of 290,000 active | Vero cells, Shiga toxin protein synthesis inhibition reporter; in the data active = inhibition mostly above about 28%, no sharp cut-off; inactive = mostly below about 43%
# Cycloheximide cs: Cycloheximide Counterscreen for Small Molecule Inhibitors of Shiga Toxin. AID 2314, 2010. 12% of 300,000 active. max response, %. cell reporter, cycloheximide protein synthesis inhibition counterscreen; in the data active = max response mostly above about 13%, no sharp cut-off; inactive = mostly below about 14%; also: read at 38.3 µM for the half of the compounds with a filed dose
# Pf growth 96h: Primary qHTS for delayed death inhibitors of the malarial parasite plastid, 96 hour incubation | P. falciparum luciferase reporter growth, 96 h | Potency, µM (series often up to 28.7 µM), most hits filed as inhibitors | 6.9% of 320,000 active; active = well fitted inhibition curve with a large enough effect; inconclusive = small, poorly fitted or top-dose-only effect, or another doubt; inactive = no such curve, though single readings can be large or run the other way
#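 Two-generation exposure (96 h) targets delayed-death phenotype. Reporter parasites carrying integrated firefly luciferase, in red cells at 2% hematocrit and 0.05% parasitemia final, kept at 37 C, 5% CO2; luminescence loss indicates inhibition.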
# NS1 inh: qHTS Assay for Inhibitors of Influenza NS1 Protein Function; Potency, µM (doses to about 46.1 µM); 0.4% of 270,000 active; AID 2326, 2010; also: actives are rising curves; nearly all actives have a fitted effect of over 50% in size
#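 A cell-based growth assay was used: compounds that relieve NS1-induced slow growth of budding yeast raise OD600. Assay medium was yeast nitrogen base with ammonium sulphate and -URA supplement, pH 6.0, with 2% galactose.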
# Pf growth 48h: Primary qHTS for delayed death inhibitors of the malarial parasite plastid, 48 hour incubation. P. falciparum luciferase growth in erythrocytes, 48 h. Potency, µM (series often up to 28.7 µM), most hits filed as inhibitors. AID 504832, 2011. 5.9% of 310,000 active; active = well fitted inhibition curve with a large enough effect; inconclusive = small, poorly fitted or top-dose-only effect, or another doubt; inactive = no such curve, though single readings can be large or run the other way
#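 Cell-based growth assay: transgenic P. falciparum expressing firefly luciferase, cultured in red cells within RPMI 1640 containing 0.5% w/v Albumax, 24 mM bicarbonate and gentamycin. A drop in luciferase activity indicates inhibition.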
# SARS PLP yeast: qHTS of Yeast-based Assay for SARS-CoV PLP; S. cerevisiae expressing SARS-CoV PLpro, growth rescue; Potency, µM (titrated, usually from 32.9 µM), most hits filed as activators; 0.19% of 330,000 active; AID 485353, 2010; also: nearly all actives have a fitted effect of over 55% in size
# Hits are given with their value; . = inactive; ? = inconclusive; / = not tested or not shown; + = active, no number; ! = repeats disagree. Unless noted, calls follow the shape of the full dose curve.
SMILES,Shiga inhibitor,Cycloheximide cs,Pf growth 96h,NS1 inh,Pf growth 48h,SARS PLP yeast
Cc1ccc(S(=O)(=O)c2cc3c(=O)n4ccccc4nc3n(CCc3ccccc3)c2=N)cc1,.,.,.,.,2.08µM,.
CCOc1ccc(NC(=O)CN(C)Cc2ccc3c(c2)OCO3)cc1S(=O)(=O)N1CCCC1,/,/,3.29µM,/,?,.
Cc1csc(N/N=C/c2c(F)cccc2Cl)n1,85.8,38.5,.,.,.,.
CC(C)(C)OC(=O)C[C@@H]1C/C=C\C[C@@H](CC(=O)NCCO)C(=O)NC[C@@H](c2ccccc2)OC1=O,/,/,/,/,/,.
CC(CN1CCOCC1)OC(=O)/C=C/c1ccccc1 (configuration not stated),83.6,44.0,.,.,.,.
O=C(O)CSc1nc2ccccc2nc1Cc1ccccc1F,.,.,.,.,/,.
CNC(=O)CSc1nc2ccccc2c(=O)n1-c1cc(OC)ccc1OC,.,.,.,.,?,.
CC(C)Cn1c(N)c(C(=O)NCCN2CCOCC2)c2nc3ccccc3nc21,.,.,.,.,3.7µM,.
Cc1[nH]c2ccccc2c1C(=O)COC(=O)C1CC(=O)N(Cc2ccccc2)C1 (configuration not stated),.,.,/,.,.,.
CCn1nnc(NC(=O)c2ccccc2Br)n1,70.8,27.4,.,.,.,.
O=C(NCc1ccccc1)C12CC3CC(CC(C3)C1)C2,.,.,.,.,/,.
COc1cccc(CN2CCN(Cc3cc(OC)c(OC)c(OC)c3)CC2)c1OC,.,.,.,.,.,.
Cc1ccc2c(c1)N[C@H](c1ccc(C(=O)O)cc1)c1cccn1-2,/,/,/,.,/,/
Cc1nc(CSc2nsc(/C=C/N(C)C)c2C#N)cs1,102.6,28.7,9.28µM,/,?,.
CCN(CC)S(=O)(=O)c1cccc(C(=O)Nc2cccc(C)c2)c1,.,26.6,.,.,/,.
O=C(CSc1nc2ccccc2o1)Nc1ccc(Cl)cc1,83,22,/,.,.,.
COC(=O)c1c(N)n(CCCN2CCOCC2)c2nc3ccccc3nc12,.,.,9.28µM,.,?,.
COCCn1c(C(F)(F)F)ccc(NC(=O)c2ccccc2)c1=O,51,48,.,.,.,.
NC(=O)c1ccc(NC(=O)CN2CCN(S(=O)(=O)c3ccc4c(c3)OCCO4)CC2)cc1,/,/,.,/,.,.
CCN(CC)S(=O)(=O)c1cccc(C(=O)N[C@H](C(=O)O)C(C)C)c1,.,.,.,.,/,.
Fc1ccc(CCNC(=S)Nc2ccc(F)c(Cl)c2)cc1,.,.,.,.,?,.
CC(Cc1ccccc1)NC(=O)NC(C)Cc1ccccc1 (configuration not stated),68.7,28.9,.,.,/,.
COc1cccc(C2/C(=C(/O)c3ccc4c(c3)CC(C)O4)C(=O)C(=O)N2CC2CCCO2)c1 (configuration not stated),.,.,.,.,.,.
CCc1nnc(NC(=O)C2Cc3ccccc3CN2S(=O)(=O)c2c(C)c(C)cc(C)c2C)s1 (configuration not stated),.,.,/,.,?,.
CC1CCCN(CCCNC(=O)c2ccc(N3CCCC3=O)cc2)C1 (configuration not stated),.,.,?,.,.,.
SMILES,Shiga inhibitor,Cycloheximide cs,Pf growth 96h,NS1 inh,Pf growth 48h,SARS PLP yeast
CCOc1ccccc1NC(=O)C1CCCN(S(=O)(=O)c2ccc3c(c2)C(C)(C)C(=O)N3C)C1 (configuration not stated),.,.,.,.,?,.
Cc1cc(C)c(S(=O)(=O)c2cccc(C(F)(F)F)c2)c(=O)[nH]1,.,.,.,.,?,.
Cc1ccc(-c2cc(-c3ccc(C)cc3)[n+](-c3ccccc3)c(-c3ccc(C)cc3)c2)cc1,/,/,0.29µM,/,0.29µM,.
Cc1cc(C(=O)N2CCN(S(=O)(=O)c3ccc(C)c(C)c3)CC2)no1,/,/,.,/,.,.
Nc1c(O)ccc2c1C(=O)c1ccccc1C2=O,.,11.8,?,.,.,.
CC(C)NCC(O)COCCOc1ccc(Br)cc1 (configuration not stated),.,.,.,.,.,.
Cc1ccc(C2=Nc3ccccc3N=C(C(Cl)Cl)C2)cc1,123,41,.,/,.,.
COc1ccc(CNc2nc(SCc3cc(=O)n4cc(Cl)ccc4n3)nc3ccccc23)cc1,.,.,.,.,.,.
O=C(NC(NC(=S)Nc1cccc(C(=O)O)c1)C(Cl)(Cl)Cl)OCc1ccccc1 (configuration not stated),.,19,?,?,.,.
Cc1cc(C)cc(N2C(=O)CC(Sc3ccccc3C(=O)O)C2=O)c1 (configuration not stated),.,.,.,.,.,.
CCOc1ccc(NS(=O)(=O)c2cc(NC(=O)c3cccc(C)c3)ccc2Cl)cc1,.,.,?,?,?,.
CC(=O)N=C(N)Sc1nc2ccccc2[nH]1,67.3,48.2,.,.,.,.
COc1ccc2nc(/C=N/NC(=O)[C@H](C)NC(=O)OC(C)(C)C)ccc2c1,+,16.3,.,.,.,.
O=C(C1=C[C@@H](C2CCCCC2)C[C@@H](OCc2ccc(CO)cc2)O1)N1CCN(Cc2ccc3c(c2)OCO3)CC1,.,.,13.1µM,.,4.65µM,.
Cc1ccc(N=CC=C2OC(C)(C)C(C)(C)O2)c(C)c1,.,.,.,.,?,.
O=C(c1ccc(F)cc1)C1CCN(CCn2c(=O)[nH]c3ccccc3c2=O)CC1,.,.,/,/,/,/
CCOc1ccc(NC(=O)[C@@H]2CCCN2C(=O)c2cccs2)cc1S(=O)(=O)N1CCCCC1,/,/,9.28µM,/,?,.
CC1(C)CC(NC(=O)Cc2ccccc2)CC(C)(C)N1,/,.,?,.,.,.
Cc1ccc(Cc2cc(C)n[nH]c2=O)cc1,.,.,.,.,.,.
CN1CCN(c2ncnc3c2cnn3-c2ccc(Cl)cc2)CC1,66.2,42.1,.,.,/,.
O=S1(=O)CCO[C@H]2Cc3ccccc3[C@H]2N1Cc1ccc(F)cc1,.,.,.,.,.,.
CCN1/C(=C2\C(=O)N(C)C(=S)N2C)C=Cc2cc(OC)ccc21,.,.,.,.,15µM,.
Cc1cc(N)n(-c2nc(-c3cccnc3)nc3ccccc23)n1,64,33,.,.,?,.
CCc1ccc(C(=O)CN2C(=O)NC3(CCc4ccccc43)C2=O)cc1 (configuration not stated),/,/,?,/,.,.
Cc1ccc(SCn2nnc3ccccc3c2=O)c(C)c1,117.8,50.6,.,.,.,.
SMILES,Shiga inhibitor,Cycloheximide cs,Pf growth 96h,NS1 inh,Pf growth 48h,SARS PLP yeast
Cc1cc(C)cc(OCC(=O)OCC(=O)N2CC(=O)Nc3ccccc32)c1,.,.,.,/,?,.
Cc1cc(OCc2ccc(C(=O)n3cccn3)o2)ccc1Cl,65,30,.,.,.,.
O=S(=O)(c1ccc2c(c1)OCCO2)N1CCN(S(=O)(=O)c2ccccc2F)CC1,.,.,/,/,/,/
CC(=O)c1ccc(N=C2SCCCN2C(=O)C2CCCC2)cc1,.,.,.,/,.,.
O=C(N/N=C/c1cc2c(cc1Br)OCO2)c1cc2ccccc2o1,.,.,.,.,?,.
Cc1cc(NC(=O)CSc2nc(-c3ccccc3Cl)nc3c2c(=O)n(C)c(=O)n3C)no1,.,.,.,/,.,.
CCCCC(=O)Nc1cccc2c1C(=O)N(c1ccccc1)C2=O,.,.,0.93µM,.,.,.
